About 8,800 targets were measured; listed, in parts, are those with a hit and a random draw of the rest. About 0.5% of all pairs of compound and target were hits.
Columns and labels:
Experiment in all cases: log2 fold change, soluble protein after heating vs DMSO (PISA); higher = thermal stabilisation; K562 lysate, 10 uM; active = over 0.2 and 3.5 SD of the protein, either way, in both replicates (recomputed)
[1] = compound: C1=CC=C(C=C1)[C@H](COC2=CC3=C(C=C2)NC(=O)N3)NC(=O)C4=CC=CN(C4=O)CC5=CC(=C(C=C5)F)F
How it was run: (§1)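 The values are log-two fold changes in thermal stability compared with solvent controls and come from duplicates. They were obtained by TMTpro 16plex LC-MS/MS, with channel sums equalised, on the supernatant after 21,000xg for 90 min. That supernatant came from crude K562 extract at 1 mg/mL protein treated with 10 μM compound for 30 min, heated for 3 min across 48°C-58°C, pooled and brought to 0.5% NP-40 at 4°C.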

[2] = compound: CC1=C(SC2=C1C(=N[C@H](C3=NN=C(N32)C)CC(=O)N)C4=CC=C(C=C4)Cl)C
How it was run: as §1

[3] = compound: CC1=C2C(=CC=C1)N=C(N(C2=O)C3=CC=CC=C3C)CN4C=NC5=C(N=CN=C54)N
How it was run: as §1

[4] = compound: Cc1sc2c(c1C)C(c1ccc(Cl)cc1)=N[C@@H](CC(=O)OC(C)(C)C)c1nnc(C)n1-2
How it was run: as §1

[5] = compound: c1ccc([C@@H]2C[C@H]2NC2CCNCC2)cc1
How it was run: as §1

Measured: log2 fold change

SPG11 (UniProt Q96JI7)
Sequence of UniProt Q96JI7 (Q96JI7 whole entry, looked up): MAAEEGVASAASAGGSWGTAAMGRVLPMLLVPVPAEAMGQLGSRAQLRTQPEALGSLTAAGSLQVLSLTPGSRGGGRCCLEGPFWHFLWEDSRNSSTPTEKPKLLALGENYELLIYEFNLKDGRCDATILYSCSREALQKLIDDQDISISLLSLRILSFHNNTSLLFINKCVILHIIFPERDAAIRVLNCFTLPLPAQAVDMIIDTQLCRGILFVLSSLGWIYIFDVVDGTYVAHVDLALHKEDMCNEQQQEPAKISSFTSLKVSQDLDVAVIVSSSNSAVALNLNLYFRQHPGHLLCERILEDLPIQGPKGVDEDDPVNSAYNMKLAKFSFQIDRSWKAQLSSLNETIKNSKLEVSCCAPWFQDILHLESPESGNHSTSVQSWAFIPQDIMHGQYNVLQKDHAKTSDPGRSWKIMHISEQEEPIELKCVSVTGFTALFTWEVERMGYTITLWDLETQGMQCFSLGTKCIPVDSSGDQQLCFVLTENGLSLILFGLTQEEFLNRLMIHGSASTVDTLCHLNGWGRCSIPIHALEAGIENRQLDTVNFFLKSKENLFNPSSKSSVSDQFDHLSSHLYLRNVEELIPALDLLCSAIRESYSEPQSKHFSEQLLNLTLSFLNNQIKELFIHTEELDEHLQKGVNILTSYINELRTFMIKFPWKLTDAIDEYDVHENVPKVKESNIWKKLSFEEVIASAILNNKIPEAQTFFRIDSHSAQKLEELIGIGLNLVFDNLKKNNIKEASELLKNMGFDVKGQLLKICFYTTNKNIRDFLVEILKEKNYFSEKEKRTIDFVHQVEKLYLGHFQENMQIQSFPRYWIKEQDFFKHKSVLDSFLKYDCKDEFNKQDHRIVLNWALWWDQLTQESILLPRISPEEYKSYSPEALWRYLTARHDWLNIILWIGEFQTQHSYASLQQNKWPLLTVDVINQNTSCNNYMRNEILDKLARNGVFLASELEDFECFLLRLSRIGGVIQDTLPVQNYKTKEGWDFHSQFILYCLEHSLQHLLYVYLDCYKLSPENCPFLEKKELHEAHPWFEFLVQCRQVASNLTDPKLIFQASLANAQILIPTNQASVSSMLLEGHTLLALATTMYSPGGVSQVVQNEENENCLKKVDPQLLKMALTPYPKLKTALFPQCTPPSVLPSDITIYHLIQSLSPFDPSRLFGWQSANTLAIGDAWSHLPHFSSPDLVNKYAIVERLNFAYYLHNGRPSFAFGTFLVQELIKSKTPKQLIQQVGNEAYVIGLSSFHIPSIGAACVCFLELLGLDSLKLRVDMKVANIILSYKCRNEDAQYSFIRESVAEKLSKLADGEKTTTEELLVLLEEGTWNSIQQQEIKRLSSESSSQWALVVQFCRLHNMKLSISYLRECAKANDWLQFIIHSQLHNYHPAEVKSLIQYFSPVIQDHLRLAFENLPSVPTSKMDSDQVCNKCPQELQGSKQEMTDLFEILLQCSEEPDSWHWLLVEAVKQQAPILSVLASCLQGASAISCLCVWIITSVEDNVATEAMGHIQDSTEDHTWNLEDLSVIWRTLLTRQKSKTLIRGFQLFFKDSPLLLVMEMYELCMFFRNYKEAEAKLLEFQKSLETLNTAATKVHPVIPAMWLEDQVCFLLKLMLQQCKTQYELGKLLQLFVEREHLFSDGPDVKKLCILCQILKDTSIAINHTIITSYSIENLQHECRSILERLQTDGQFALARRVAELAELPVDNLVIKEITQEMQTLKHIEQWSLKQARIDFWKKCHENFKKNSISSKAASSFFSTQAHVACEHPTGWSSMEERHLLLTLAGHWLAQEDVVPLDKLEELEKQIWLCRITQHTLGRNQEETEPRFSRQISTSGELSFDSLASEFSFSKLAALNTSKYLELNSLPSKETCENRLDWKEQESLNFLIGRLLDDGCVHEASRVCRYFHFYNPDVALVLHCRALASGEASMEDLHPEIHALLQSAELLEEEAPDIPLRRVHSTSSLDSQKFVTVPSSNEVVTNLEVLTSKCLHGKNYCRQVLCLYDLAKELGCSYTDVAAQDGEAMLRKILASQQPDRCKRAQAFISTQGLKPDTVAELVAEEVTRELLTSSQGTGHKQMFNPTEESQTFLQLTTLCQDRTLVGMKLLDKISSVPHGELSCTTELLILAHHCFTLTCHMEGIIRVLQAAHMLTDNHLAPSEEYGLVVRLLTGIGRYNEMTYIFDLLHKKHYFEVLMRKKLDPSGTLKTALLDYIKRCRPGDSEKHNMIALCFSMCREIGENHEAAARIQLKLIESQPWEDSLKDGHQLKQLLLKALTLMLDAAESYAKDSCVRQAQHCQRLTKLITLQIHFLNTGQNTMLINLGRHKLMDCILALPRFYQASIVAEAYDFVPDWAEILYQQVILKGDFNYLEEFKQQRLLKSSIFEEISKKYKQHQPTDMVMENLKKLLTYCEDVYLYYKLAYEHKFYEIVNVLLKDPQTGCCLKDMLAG
inactive: [1] -0.22 | [2] -0.253 | [3] 0.015 | [4] 0.067 | [5] 0.006

STK36 (UniProt Q9NRP7)
inactive: [1] -0.014 | [2] 0.174 | [3] 0.163 | [4] -0.43 | [5] -0.42

SRM (UniProt P19623)
inactive: [1] -0.007 | [2] 0.029 | [3] 0.001 | [4] 0.009 | [5] 0.039

STAU1 (UniProt O95793)
Sequence of UniProt O95793 (O95793 whole entry, looked up): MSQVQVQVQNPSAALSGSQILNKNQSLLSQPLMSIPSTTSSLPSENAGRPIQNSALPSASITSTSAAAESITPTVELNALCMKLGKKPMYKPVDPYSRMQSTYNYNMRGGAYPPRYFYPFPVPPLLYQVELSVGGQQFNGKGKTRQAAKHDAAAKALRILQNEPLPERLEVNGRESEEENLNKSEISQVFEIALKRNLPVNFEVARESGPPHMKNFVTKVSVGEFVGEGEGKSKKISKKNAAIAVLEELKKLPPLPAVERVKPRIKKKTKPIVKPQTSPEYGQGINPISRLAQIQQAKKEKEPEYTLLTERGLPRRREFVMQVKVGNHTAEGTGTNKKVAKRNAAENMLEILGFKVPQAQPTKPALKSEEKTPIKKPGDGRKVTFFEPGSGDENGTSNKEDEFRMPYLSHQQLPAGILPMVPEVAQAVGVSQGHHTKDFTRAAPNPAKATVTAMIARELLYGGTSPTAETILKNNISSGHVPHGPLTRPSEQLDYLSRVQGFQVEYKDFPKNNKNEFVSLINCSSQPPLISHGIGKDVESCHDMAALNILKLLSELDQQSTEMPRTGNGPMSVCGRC
inactive: [1] -0.023 | [2] -0.021 | [3] 0.012 | [4] 0.059 | [5] 0.09

SMG5 (UniProt Q9UPR3)
Sequence of UniProt Q9UPR3 (Q9UPR3 whole entry, looked up): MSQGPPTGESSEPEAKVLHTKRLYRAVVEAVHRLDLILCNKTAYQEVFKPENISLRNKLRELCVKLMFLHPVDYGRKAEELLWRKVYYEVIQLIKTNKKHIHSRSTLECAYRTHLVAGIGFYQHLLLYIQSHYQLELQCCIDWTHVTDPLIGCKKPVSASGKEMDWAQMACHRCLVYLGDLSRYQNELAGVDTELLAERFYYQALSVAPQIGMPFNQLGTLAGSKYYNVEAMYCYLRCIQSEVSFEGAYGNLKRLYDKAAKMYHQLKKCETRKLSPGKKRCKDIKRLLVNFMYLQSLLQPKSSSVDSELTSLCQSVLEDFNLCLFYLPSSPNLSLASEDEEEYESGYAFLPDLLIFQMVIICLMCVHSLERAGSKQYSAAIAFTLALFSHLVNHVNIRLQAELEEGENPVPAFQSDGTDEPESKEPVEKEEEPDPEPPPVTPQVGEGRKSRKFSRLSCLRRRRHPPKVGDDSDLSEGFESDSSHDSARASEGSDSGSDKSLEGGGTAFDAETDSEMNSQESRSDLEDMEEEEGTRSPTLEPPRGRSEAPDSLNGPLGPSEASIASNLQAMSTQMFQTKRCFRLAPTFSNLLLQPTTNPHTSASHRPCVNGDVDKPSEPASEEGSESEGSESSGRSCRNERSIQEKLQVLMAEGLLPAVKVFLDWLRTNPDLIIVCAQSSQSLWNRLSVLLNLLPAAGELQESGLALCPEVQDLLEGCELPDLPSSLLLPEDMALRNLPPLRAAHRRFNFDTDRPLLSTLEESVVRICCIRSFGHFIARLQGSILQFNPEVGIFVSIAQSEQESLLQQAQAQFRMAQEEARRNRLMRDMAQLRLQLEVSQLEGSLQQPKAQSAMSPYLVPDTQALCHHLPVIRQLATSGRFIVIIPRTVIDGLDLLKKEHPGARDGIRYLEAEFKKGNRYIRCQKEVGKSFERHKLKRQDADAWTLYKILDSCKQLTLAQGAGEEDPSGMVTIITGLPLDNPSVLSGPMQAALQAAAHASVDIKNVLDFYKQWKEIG
inactive: [1] -0.078 | [2] 0.041 | [3] 0.026 | [4] -0.047 | [5] -0.024

SRGN (UniProt P10124)
Sequence of UniProt P10124 (P10124 whole entry, looked up): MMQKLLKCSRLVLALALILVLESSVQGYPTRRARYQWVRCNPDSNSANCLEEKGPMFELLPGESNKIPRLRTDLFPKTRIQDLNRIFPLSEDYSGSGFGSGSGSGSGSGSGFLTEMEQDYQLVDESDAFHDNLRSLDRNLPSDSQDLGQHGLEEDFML
inactive: [1] 0.101 | [2] 0.14 | [3] 0.063 | [4] -0.03 | [5] -0.196

SH3GL3 isoform 3 (UniProt Q99963)
inactive: [1] 0.024 | [2] 0.033 | [3] 0.133 | [4] -0.169 | [5] -0.416

SSB (UniProt E7ERC4)
inactive: [1] -0.137 | [2] 0.12 | [3] 0.186 | [4] -0.105 | [5] 0.444

SPIRE1 (UniProt Q08AE8)
Sequence of UniProt Q08AE8 (Q08AE8 whole entry, looked up): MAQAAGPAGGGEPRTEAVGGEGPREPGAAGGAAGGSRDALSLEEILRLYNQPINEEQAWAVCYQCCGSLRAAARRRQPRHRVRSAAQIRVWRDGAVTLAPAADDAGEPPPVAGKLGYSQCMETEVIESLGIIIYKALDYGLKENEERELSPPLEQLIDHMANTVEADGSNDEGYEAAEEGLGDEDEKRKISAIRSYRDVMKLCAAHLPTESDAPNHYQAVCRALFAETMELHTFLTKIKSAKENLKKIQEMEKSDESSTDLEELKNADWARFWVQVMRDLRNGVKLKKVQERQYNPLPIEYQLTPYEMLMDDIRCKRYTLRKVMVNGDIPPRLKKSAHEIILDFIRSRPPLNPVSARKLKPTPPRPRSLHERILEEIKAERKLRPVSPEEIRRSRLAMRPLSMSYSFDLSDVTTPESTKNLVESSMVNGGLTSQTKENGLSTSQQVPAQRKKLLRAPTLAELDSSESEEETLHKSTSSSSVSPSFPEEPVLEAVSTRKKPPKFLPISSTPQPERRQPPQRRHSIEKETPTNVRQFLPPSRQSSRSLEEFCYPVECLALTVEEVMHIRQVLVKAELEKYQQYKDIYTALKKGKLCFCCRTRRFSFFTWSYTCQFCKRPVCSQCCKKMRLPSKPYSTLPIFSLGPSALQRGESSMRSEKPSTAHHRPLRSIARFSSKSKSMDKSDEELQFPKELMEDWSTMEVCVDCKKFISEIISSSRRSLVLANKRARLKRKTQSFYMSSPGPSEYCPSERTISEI
inactive: [1] -0.008 | [2] 0.031 | [3] -0.006 | [4] -0.053 | [5] -0.212
